Results as given in ChEMBL document CHEMBL4888484, “Replenishing the malaria drug discovery pipeline: Screening and hit evaluation of the MMV Hit Generation Library 1 (HGL1) against asexual blood stage Plasmodium falciparum ,using a nano luciferase reporter read-out” (2022).
In all, about 4,800 compounds went through this assay and about 420 (8.8%) showed an effect of 50% or more. The sample as a whole holds a higher share of strong results than the screen did.

System: Plasmodium falciparum
Assay: Confirmatory screen in NF54 nanoGlo assay, in single point, at 2uM, 72h
Assay type: functional, Erythrocyte
Details: timepoint 72 hour

SMILES | % Inhibition [%]
CC1CCNC(=O)C1NC(=O)Nc1ccc(C#N)c(C(F)(F)F)c1 (configuration not stated) | 8
O=C(c1ccccc1)c1cc(Cl)ccc1NC(=O)[C@H]1CC(=O)N(c2ccc(F)cc2)C1 | 85
CC1CN2CCCC2CN1C(=O)c1cc(C2CC2)on1 (configuration not stated) | -17
O=C1N(c2ccccc2)C(=O)C2(Cc3cc(C(F)(F)F)ccc3N3CCC(c4ccccc4)CC32)C(=O)N1c1ccccc1 (configuration not stated) | 4
Cc1nc(Cn2nc(C(C)(C)C)oc2=O)oc1C | 0
O=C(NCc1cc(F)cc(F)c1)c1cn(Cc2ccc(F)cc2)nn1 | -15
Cc1cc(C(F)(F)F)c2c(C(N)=O)cn(C(C)(C)C)c2n1 | 2
CCC(CC)c1cc([C@H]2CN3CC[C@H]2C[C@@H]3CO)nc(-c2ccncc2)n1 | 26
COc1snc(C(Cl)(Cl)Cl)c1Cl | -2
Cc1ccc(C(O)(c2ccc(C)c(C)c2)[C@H]2C[N@]3CC[C@@H]2CC3)cc1C | 6
CC[C@H]1C[N@@]2CC[C@H]1C[C@@H]2COC(=O)Nc1ccccc1 | 3
c1cc(N2CC[C@@]3(CCCNC3)C2)c2sccc2n1 | 99
O=c1c2cc(Cl)ccc2nc(-c2cccnc2)n1-c1ccc(Br)cc1 | 0
COC(=O)[C@H]1CN(Cc2noc(C)n2)C[C@@H]1c1ccc(F)cc1F | -20
CCN(CC)CCC1C(=O)N(c2ccccc2)C(=O)N(c2ccccc2)C1=O | 4
COC(=O)C(O)(c1ccc2c(c1)C(O)(C(F)(F)F)C(=O)N2C(C)C)C(F)(F)F (configuration not stated) | 8
COc1ccc(-c2ccccc2N2CCNCC2)c2ccc(C)nc12 | -4
O=C1O[C@@H]2CCN(Cc3ccccc3)[C@H]1C2 | -15
CN1CCC2CCN(C(=O)c3cc(C4CC4)on3)C2C1 (configuration not stated) | 2
O=S(=O)(NC12CCCC1CNC2)c1onc(C2CC2)c1Cl (configuration not stated) | 95
CC(=O)N1N=C(c2cccnc2)O[C@H]1c1ccc(F)cc1 | -10

SMILES | % Inhibition [%]
Nc1ccc(N2CCN3CCC[C@H]3C2)cc1 | 8
CC(=O)N(C1CCN(Cc2ccccc2)CC1)C1(C(=O)Nc2ccc3[nH]ccc3c2)CCN(C)CC1 | 35
Clc1ccc(C2CC(c3cccnc3)Nc3nnnn32)cc1 (configuration not stated) | -10
CCCS(=O)(=O)NC[C@H]1C[C@@H]2CCN1C[C@@H]2c1cc(C(CC)CC)nc(-c2ccncc2)n1 | 18
CCN1CCC[C@H](NC(C2CCC2)C2CCC2)C1 | -3
CCOc1ccccc1N1C(=O)NC(=O)[C@@]2(Cc3cc(C)ccc3N(C)C2)C1=O | -10
Cc1cccc(CN(C)C)c1OC(=O)N(C)C | -9
C=CCCC(CN1C[C@H]2CC=CC[C@H]2C1)Oc1ncc(F)cn1 (some centres not stated) | 77
O=C(N1CCN(C(c2ccccc2)c2ccccc2)CC1)C(O)(c1ccccc1)c1ccccc1 | -4
COc1cc(OCC(=O)N2CCN([C@@H](C)Cc3ccccc3)CC2)cc(OC)c1OC | 8
CC[C@H]1C[N@@]2CC[C@H]1C[C@@H]2COC(=O)Nc1ccc(C(C)(C)C)cc1 | 4
CN(C)S(=O)(=O)Nc1cccc(OC(=O)N2CCOCC2)c1 | -10
CN1CC[C@]2(CCN(c3ccnc4ccsc34)C2)C1 | 99
O=C1C2CCN(CC2)[C@H]1Cc1ccc(Cl)cc1 | 4
CCC(CC)c1cc([C@H]2CN3CC[C@H]2C[C@@H]3CNS(=O)(=O)Cc2ccccc2)nc(-c2ccncc2)n1 | 63
CN1CCN(CCO[C@@H](c2cccc(Cl)c2)c2ccccc2Cl)CC1 | 0
CC1CCCCC1N1CCN(C(=O)COc2ccc(Br)cc2)CC1 (configuration not stated) | 3
CCn1nccc1CNCCc1ccccc1 | 4
Cc1ccc(NC(=O)N2CCC(=O)CC2)cc1Br | -4
COc1cccc(CNC(=O)N2CC[C@@H]3CCN(C)C[C@@H]32)n1 | -2
CCCC(=O)N(C1=CC2CCC(C1)N2C)c1ccccc1 (configuration not stated) | 1

SMILES | % Inhibition [%]
Clc1cccc(CCN[C@H]2CCOC3(CCOCC3)C2)c1 | 7
FC1(F)C[C@@H](COc2cccnc2)N(C2CCCCC2)C1 | 3
CCCCC1(CCCC)C(=O)NC(=Nc2ccc(C)cc2)NC1=O | -18
Cc1cc(=O)c(OCC(=O)N2CCN([C@@H](c3ccccc3)c3ccc(Cl)cc3)CC2)c[nH]1 | 63
c1cc(-n2cnnn2)ccc1N[C@H]1CN2CCC1CC2 | -14
Cc1cc(C(=O)NC2CC(C)n3ccnc32)nn1C(C)C (configuration not stated) | 58
CC(C)c1nc(CC(=O)N2CCN(Cc3nnc4n3CCCCC4)CC2)cs1 | -12
Cn1nc(OC(=O)Nc2ccccc2)cc1C(F)(F)F | 6
Cc1ccc2c(c1)CCCN2C(=O)CN1CC=C(c2cnn(C)c2)CC1 | 43
CC(C)N1CCN(c2nc3nc[nH]c(=O)c3s2)CC1 | 4
COc1cc(=O)c(C(=O)N2CCC3(CC2)OCCO3)nn1-c1ccc(C)cc1 | -5
O=C1N[C@](c2ccccc2)(C(F)(F)F)c2ccc3ccccc3c2O1 | 5
O=C1CO[C@H]2CCN(Cc3cn4ccc(Br)cc4n3)C[C@@H]2N1 | 1
CN(C)C(=O)CCCn1ccc(NC(=O)C2C(C)(C)C2(C)C)n1 | -18
CNc1snc(C)c1C(=O)N1CCC(C(=O)OC)(c2ccccc2)CC1 | -2
Cn1cc(/C=C2\CC3C4CCC5CCCCC5(C)C4CCC3(C)C2O)cn1 (configuration not stated) | 0
CC(Cc1ccccc1)NC1CN2CCC1CC2 (configuration not stated) | 1
C[N+]12CCC(CC1)[C@@H](C(O)(c1cccc(Cl)c1)c1cccc(Cl)c1)C2 | 24
COc1ccc(-c2cc([C@H]3CN4CC[C@H]3C[C@@H]4CNC(=O)C3CCCCC3)n(C)n2)cc1OC | -9
CCC1(CC)C(=O)N(CN2CCCC2=O)C(=O)N(CN2CCCC2=O)C1=O | -17
